FBW7 activator – FBW7 E3 ligase activators, primary screen, biochemical, AlphaScreen, human | F-box/WD repeat-containing protein 7 (Homo sapiens), Q969H0 | AlphaScreen FBW7–phospho-cyclin E peptide binding, activator screen | normalized activity (activation), % at 26.1 µM | actives 0.13% (n = 650,000); in the data active = normalized activity above about 1.9%;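 note: purified mutant Fbw7 with reduced substrate affinity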
TEAD-YAP inh – TEAD-YAP interaction inhibition, primary screen, TEAD-YAP interaction inhibitor project, luminescence, HEK-TIYL cells; TEAD-Gal4/YAP UAS-luciferase luminescence; inhibition, % at 9.12 µM; actives 1.4% (n = 640,000); AID 1259422, 2018; in the data active = inhibition above about 32%;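 note: 0% = median of test compound wells and 100% = reference inhibitor wells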
MITF primary – MITF inhibitors, primary screen, biochemical, AlphaScreen, human | Microphthalmia-associated transcription factor (Homo sapiens), O75030 | AlphaScreen MITF homodimerization, bead proximity signal | inhibition, % at 2.6 µM | actives 0.91% (n = 650,000) | AID 1259374, 2018; in the data active = inhibition above about 50%;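 note: 0% = vehicle wells with protein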
Target sequence (O75030 whole entry, looked up): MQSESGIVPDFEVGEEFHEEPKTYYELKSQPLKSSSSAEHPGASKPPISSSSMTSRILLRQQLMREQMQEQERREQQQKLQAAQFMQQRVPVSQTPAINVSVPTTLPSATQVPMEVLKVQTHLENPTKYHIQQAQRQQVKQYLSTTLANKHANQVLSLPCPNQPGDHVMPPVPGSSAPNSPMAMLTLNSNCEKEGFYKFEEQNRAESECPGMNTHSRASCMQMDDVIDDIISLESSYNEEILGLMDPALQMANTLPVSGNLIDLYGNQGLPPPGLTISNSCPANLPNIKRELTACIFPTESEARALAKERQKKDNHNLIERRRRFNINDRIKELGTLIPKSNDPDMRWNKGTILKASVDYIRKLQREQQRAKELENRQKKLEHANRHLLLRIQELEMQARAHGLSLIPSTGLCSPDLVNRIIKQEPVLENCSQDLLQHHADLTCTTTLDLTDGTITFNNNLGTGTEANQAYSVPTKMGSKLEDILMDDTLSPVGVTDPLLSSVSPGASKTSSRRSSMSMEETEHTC
GPR151 ag – activators of human GPR151, primary screen, cell-based, PathHunter beta-arrestin, luminescence. activation, % at 11.2 µM. actives 1% (n = 650,000). G-protein coupled receptor 151 (Homo sapiens), Q8TDV0. AID 1508602, 2020. PathHunter beta-arrestin GPR151 cells; in the data active = activation above about 4.9%;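 note: 0% = median of compound wells and 100% = cells with positive control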
GPR151 conf act – GPR151 activators, triplicate retest, confirmation, cell-based, PathHunter beta-arrestin, luminescence | shares compounds with GPR151 ag | GPR151 PathHunter beta-arrestin cells, 90 min; % of EA-reagent control over plate median | activation, % at 11.2 µM | 6,700 tested, under 10 active;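 active = mean percent activation across replicates above the confirmation screen cutoff of 4.91%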
GPR119 ag – GPR119 activators in beta-arrestin cells, counter-screen for GPR151 activator project, cell-based, PathHunter beta-arrestin, luminescence, triplicate; shares compounds with GPR151 ag; 90 min; 0 = compound-well median, 100 = enzyme-acceptor control; activation, % at 11.2 µM; actives 0.3% (n = 6,700);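 active = mean percent activation in the counterscreen above 29.09%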;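 note: counterscreen on off-target GPR119 to flag nonselective hits from the GPR151 activator screen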
An asterisk follows results filed as active; · = no result given; ! = a repeat was not active. Compounds with a hit are over-represented: about 3.4% of the library has one in this group of screens.

SMILES	FBW7 activator	TEAD-YAP inh	MITF primary	GPR151 ag	GPR151 conf act	GPR119 ag
O=[N+]([O-])c1ccc(OCCCCn2cncn2)cc1	-0.6	6.1	41.2	-0.9	·	·
FC(F)(F)c1ccc(Cn2cnc3c(NC4CCN(Cc5ccccc5)CC4)nc(-c4csc5ccccc45)nc32)cc1	-0.1	7.5	-3.4	7.0*	0.2	3.1
O=C(COc1ccc(Cl)cc1Cl)Nc1cccc(NC(=O)c2ccco2)c1	0.0	-22.7	8.0	10.8*	-0.4	2.0
O=[N+]([O-])c1c(N2CCCC2)ncnc1N1CCCC1	0.0	6.0	-1.7	0.5	·	·
CN(C)CC(C)(C)CN(CCC#N)S(=O)(=O)c1cccc2nsnc12	0.0	-1.4	13.6	5.0*	0.4	0.3
Cc1nc2nc(SCC(=O)NC3CCCCC3)nn2c(C)c1Cc1c(F)cccc1Cl	-0.3	3.7	7.7	6.4*	0.0	1.7
c1ccc(-n2cnc3c(NCc4nc5ccccc5[nH]4)nc(N4CCc5ccccc5C4)nc32)cc1	-0.1	-13.4	3.4	0.9	·	·
CCOc1ccc(N(CC(=O)Nc2cccnc2)S(=O)(=O)c2ccc(F)cc2)cc1	0.2	-4.1	-14.2	0.4	·	·
Cc1ccccc1-n1nc2c(c1NC(=O)COc1ccc(Cl)cc1Cl)CS(=O)(=O)C2	0.0	-2.2	6.6	8.8*	-0.2	7.7
CCOC(CCn1c(SCC(=O)Nc2ccccc2CC)nc2ccccc2c1=O)OCC	0.3	-7.9	13.9	-0.1	·	·
O=C1N/C(=C/c2ccco2)C(=O)N1c1cccc(Cl)c1	0.1	-11.2	-1.9	5.2*	-0.6	0.7
COc1cc(Nc2nccn3c(-c4ccc(C#N)cc4)cnc23)cc(OC)c1OC	0.0	-2.5	-0.5	-1.1	·	·
On1ccc2c(Br)cncc21	0.0	-10.5	5.3	-0.1	·	·
CCCOC(=O)c1c(NC(=O)OC)sc2c1CCC(C)C2 (configuration not stated)	1.2	-4.4	13.1	6.0*	-0.9	-8.4
NCC(=O)N1CC(C(=O)Nc2nc3ccc(-c4cn[nH]c4)cc3s2)C(c2ccccc2)C1 (configuration not stated)	0.0	9.3	-10.7	-1.6	·	·
CC(=O)NCCNCc1cc2ccc(Cl)cc2n(CCOc2ccccc2)c1=O	0.1	-5.4	-8.8	1.1	·	·
COc1ccc(-c2cnc3c(n2)[nH]c(=O)n3-c2ccccc2)cc1	0.5	-4.6	-5.9	-0.5	·	·
CCOC(=O)c1c(NC(=O)COc2ccc(CC)cc2)sc2c1CCC2	0.6	-7.6	1.5	-0.5	·	·
Cc1cc(=O)oc2cc(NC(=S)NC(C)c3ccncc3)ccc12 (configuration not stated)	-0.2	5.4	0.2	-0.8	·	·
CCC(NC(=O)Cn1nnnc1CN1CCC(C)CC1)c1ccc(F)cc1 (configuration not stated)	0.0	1.3	0.6	5.6*	0.2	-1.5
O=C(Nc1ccc2c(c1)CN(S(=O)(=O)c1ccsc1)CC2)C1CCCO1 (configuration not stated)	0.0	9.3	-7.5	1.3	·	·
CS(=O)(=O)N1CCN(C(=O)c2ccc(Cl)cc2)CC1	0.2	1.8	15.4	7.8*	1.0	11.2
CCOC(=O)Cn1c(=O)c2c(nc3n(-c4cccc(OC)c4)c(C)cn23)n(C)c1=O	-0.3	4.4	2.6	-0.1	·	·
CC1(C)CC(=O)C2=C(C1)N(c1ccccc1)C(=O)CC2c1ccccc1 (configuration not stated)	0.0	1.9	13.2	6.8*	-0.2	-7.3
CCNC(=S)NNC(=O)c1ccc(NC(=O)CC#N)cc1	-0.2	-0.5	-6.5	-1.2	·	·
SMILES	FBW7 activator	TEAD-YAP inh	MITF primary	GPR151 ag	GPR151 conf act	GPR119 ag
CCC(=O)Nc1cccc(NC(=O)COc2ccc([N+](=O)[O-])cc2)c1	0.0	3.3	7.7	12.4*	-0.1	-2.2
CCCCNC(=O)c1cc(-c2cccc(OC)c2)on1	0.2	-45.2	-6.2	-1.7	·	·
CCCCC(=O)Nc1cccc(NC(=O)COc2ccc([N+](=O)[O-])cc2)c1	-0.1	1.3	9.2	10.9*	-0.5	7.2
C/C(=N\Nc1nnc(C(C)(C)C)c(=O)[nH]1)c1ccc(C)cc1	-0.2	3.5	7.3	3.0	·	·
COc1cccc(NC(=O)c2ccc(OC)c(I)c2)c1	0.0	-37.9	-1.5	0.6	·	·
CCOC(=O)c1c(-c2ccc(F)cc2)csc1NC(=O)CN1CCOCC1	-0.1	-2.1	-5.7	0.5	·	·
Cc1ccsc1/C=C(\C#N)C(=O)NCc1cccnc1	0.1	2.1	-6.1	12.4*	0.5	-2.3
NS(=O)(=O)c1ccc(NC(=O)COc2ncnc3scc(-c4ccccc4)c23)cc1	0.0	-4.3	-11.9	5.5*	-1.1	1.5
COc1ccc(C2C(C(C)=O)=C(C)N=c3s/c(=C\c4cccnc4)c(=O)n32)c(OC)c1 (configuration not stated)	0.2	-0.9	10.5	7.1*	-0.7	4.4
CC1CCCCN1CCNC(=O)C1(S(=O)(=O)c2ccc(Cl)cc2)CC1 (configuration not stated)	-0.1	-4.1	2.6	6.7*	0.3	16.1
CCCS(=O)(=O)N1CCN(CC2CC=CCC2)CC1 (configuration not stated)	0.0	10.1	32.1	0.2	·	·
CCN(CC)CCCCCCNc1cc(OC)cc2c(C)ccnc12	·	·	·	-2.1	·	·
Cc1ccc(S(=O)(=O)N2CCN(c3nc4ccccc4s3)CC2)cc1	0.3	14.4	10.3	-0.1	·	·
COc1cc(/C=C(/C(=O)OCC(N)=O)c2ccc(-c3ccccc3)cc2)cc(OC)c1OC	-0.2	0.9	7.0	5.1*	-0.3	-6.9
COc1ccccc1OCc1nnc(SCC(=O)N(C)C)o1	1.0	-8.4	-5.2	0.0	·	·
Cc1ccc(Cl)cc1NC(=O)Cn1cnc2c(-c3ccccc3)csc2c1=O	-0.2	0.7	0.6	7.3*	-0.9	-1.2
COC(=O)Cn1c(=NC(=O)CN(C)S(C)(=O)=O)sc2c(C)cc(C)cc21	-0.1	0.9	10.2	-1.4	·	·
Cc1ccc(C(=O)NN=C2CCC(C)CC2)cc1 (configuration not stated)	0.0	-17.3	9.8	8.1*	1.8	-9.1
CCCOc1ccc2oc(=O)c3c(c2c1)CCCN3C(=O)CN1CCCC1	0.3	11.3	11.6	5.4*	0.5	4.8
CN1CCN(C(c2ccccn2)c2cc(Cl)c3cccnc3c2O)CC1 (configuration not stated)	-0.3	6.8	28.2	0.6	·	·
O=C(NCCCN1CCOCC1)/C(=C/c1ccc(-c2cccc(C(F)(F)F)c2)o1)NC(=O)c1ccc(Cl)cc1	0.0	-5.5	-4.3	9.4*	1.7	24.0
Cc1cc(NC(=O)CC(C)(C)C)n(-c2nc3c(cnn3-c3ccc(C)c(C)c3)c(=O)[nH]2)n1	0.0	8.1	-11.0	-1.7	·	·

Screens (PubChem BioAssay)
